The panel holds about 83,000 compounds, 20% with a hit somewhere; the sample as a whole holds those more often.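 Cell lines were cultured in 96-well plates, exposed to a single compound concentration, and assessed for percent growth 48 hours later.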 Activity calls are given as the source filed them. Rule for the calls: active = growth percent below 10; inactive = the rest.
Experiments:
Assay in all cases: NCI-60 one-dose screen, 48 h (100 = growth as untreated, 0 = no growth, -100 = all killed)
Details in all cases: 10 µM unless noted
SR leukemia = tested on: SR leukemia
RPMI-8226 leukemia = tested on: RPMI-8226 leukemia
OVCAR-8 ovarian = tested on: OVCAR-8 ovarian
OVCAR-5 ovarian = tested on: OVCAR-5 ovarian
OVCAR-4 ovarian = tested on: OVCAR-4 ovarian
SK-OV-3 ovarian = tested on: SK-OV-3 ovarian
IGROV1 ovarian = tested on: IGROV1 ovarian
OVCAR-3 ovarian = tested on: OVCAR-3 ovarian
HS 578T breast = tested on: HS 578T breast
NCI/ADR-RES ovarian = tested on: NCI/ADR-RES ovarian

| SMILES | growth (SR leukemia) | growth (RPMI-8226 leukemia) | growth (OVCAR-8 ovarian) | growth (OVCAR-5 ovarian) | growth (OVCAR-4 ovarian) | growth (SK-OV-3 ovarian) | growth (IGROV1 ovarian) | growth (OVCAR-3 ovarian) | growth (HS 578T breast) | growth (NCI/ADR-RES ovarian) |
| --- | --- | --- | --- | --- | --- | --- | --- | --- | --- | --- |
| COc1ccc(C(C)=C(c2ccc(OCCN3CCCCCC3)cc2)c2ccc(OCCN3CCCCCC3)cc2)cc1 | -12.1% (active) | -44.9% (active) | 0.8% (active) | 22.9% (inactive) | -66.7% (active) | 72.9% (inactive) | -67.9% (active) | -47.2% (active) | -52.1% (active) | -60% (active) |
| COC(=O)c1ccc(NC2=C(Cl)C(=O)C(C)=C(C)C2=O)cc1 | 13.6% (inactive) | 36.5% (inactive) | 77.9% (inactive) | 90.9% (inactive) | 32.4% (inactive) | 86.2% (inactive) | 70.4% (inactive) | 30.1% (inactive) | 77.1% (inactive) | 65.2% (inactive) |
| CC(Nc1c(C#N)cnc2ccc(-c3cncc(O)c3)cc12)c1ccccc1 (stereo not given) | 6.19% (active) | 11.3% (inactive) | 13% (inactive) | 25.6% (inactive) | -17.5% (active) | -3.84% (active) | -20.3% (active) | 7.92% (active) | -18.3% (active) | 12.4% (inactive) |
| C#CCN(C)CCCOc1ccc(NC(=O)CCCCCCCCC(=O)NO)cc1Cl | 32.7% (inactive) | 40.2% (inactive) | 53.4% (inactive) | 68.8% (inactive) | 74.3% (inactive) | 84.8% (inactive) | 71.5% (inactive) | 73.7% (inactive) | 70.3% (inactive) | 82.7% (inactive) |
| C#C[C@]1(O)CC[C@H]2[C@@H]3CC=C4c5sc(Nc6cc(C)cc(C)c6)nc5CC[C@]4(C)[C@H]3CC[C@@]21C | 11.6% (inactive) | -27.3% (active) | 53% (inactive) | 54.5% (inactive) | 47.7% (inactive) | -38.7% (active) | 46.8% (inactive) | 48.9% (inactive) | -10.8% (active) | 47.7% (inactive) |
| NC1[C@H]2CN(c3cnc(C(=O)Nc4cc(F)cc5cccnc45)cn3)C[C@@H]12 (stereo not given in full) | 8.36% (active) | 68.9% (inactive) | 87.7% (inactive) | 77.3% (inactive) | 17.4% (inactive) | 93.2% (inactive) | 29.4% (inactive) | 2.08% (active) | 77.2% (inactive) | 85.3% (inactive) |
| CC1=C(C)C(=O)C(Nc2ccc3c(c2)OCCO3)=C(Br)C1=O | 77.6% (inactive) | 100% (inactive) | 100% (inactive) | 108% (inactive) | 66.8% (inactive) | 93.9% (inactive) | 102% (inactive) | 109% (inactive) | 97.3% (inactive) | 97.3% (inactive) |
| CCN(CC)CCOc1ccc(C(=C(c2ccccc2)C2CCCC2)c2ccc(OCCN(CC)CC)cc2)cc1 | -5.92% (active) | -30.8% (active) | 40.5% (inactive) | 38.5% (inactive) | 34.7% (inactive) | 21.2% (inactive) | -40.4% (active) | 16.9% (inactive) | 12.8% (inactive) | 97.1% (inactive) |
| COc1ccc2c(c1)c(-c1nnc(N)nc1-c1c[nH]c3ccc(F)cc13)cn2C | 12.5% (inactive) | 28.2% (inactive) | 59.5% (inactive) | 84.2% (inactive) | 86.3% (inactive) | 80.7% (inactive) | 45.7% (inactive) | 3.98% (active) | 49.8% (inactive) | 75.2% (inactive) |
| CCN(CC)S(=O)(=O)c1ccc(-c2nc(C(Cl)Cl)nc3cc(-c4ccc(F)cc4)nn23)cc1 | 30.8% (inactive) | 6.42% (active) | 27.6% (inactive) | 51.6% (inactive) | 45.2% (inactive) | 42.7% (inactive) | 56.9% (inactive) | 16.8% (inactive) | 36.4% (inactive) | 23.5% (inactive) |
| CCN(CC)S(=O)(=O)c1ccc(-c2nc(C(Cl)Cl)nc3cc(C)nn23)cc1 | 9.52% (active) | -7.21% (active) | 12.3% (inactive) | 41.5% (inactive) | 34.4% (inactive) | 18.4% (inactive) | 12% (inactive) | 21.1% (inactive) | 35.6% (inactive) | 14% (inactive) |
| Nc1ncc(-c2ccc3ncnc(NCc4ccccc4)c3c2)cn1 | 42.2% (inactive) | 31.5% (inactive) | 54.3% (inactive) | 36.7% (inactive) | 57.8% (inactive) | 39.5% (inactive) | -8.67% (active) | 45.9% (inactive) | 14.7% (inactive) | 69% (inactive) |
| CCCCN1C(=O)/C(=c2\sc3n(c2=O)C2C(NN=3)N(CC)C(=O)N2CC)c2cc(C)ccc21 (stereo not given) | 64.1% (inactive) | 99.8% (inactive) | 93% (inactive) | 96.1% (inactive) | 97.2% (inactive) | 108% (inactive) | 88.4% (inactive) | 102% (inactive) | 89.7% (inactive) | 81.9% (inactive) |
| CC(Nc1ncnc2ccc(-c3cnc(N)nc3)cc12)c1ccccc1 (stereo not given) | 15.1% (inactive) | 28.2% (inactive) | 48% (inactive) | 28.7% (inactive) | 39.7% (inactive) | 27.3% (inactive) | -13.4% (active) | 43.8% (inactive) | 5.98% (active) | 53% (inactive) |
| CN1CCN(c2ccc(Nc3nc(NCCCNS(=O)(=O)c4ccc(C(F)(F)F)cc4)c4sccc4n3)cc2)CC1 | 7.01% (active) | -9.61% (active) | -72.2% (active) | -3% (active) | -35% (active) | -37% (active) | -6.63% (active) | -74.1% (active) | -35% (active) | -2.63% (active) |
| O=C(CSc1nc2ccccc2c(=O)n1-c1ccccc1)N/N=C/c1ccc(Oc2ccc(Cl)cc2)cc1 | 70.3% (inactive) | 73.3% (inactive) | 59.2% (inactive) | 81.5% (inactive) | 73.7% (inactive) | 83.2% (inactive) | 49.1% (inactive) | 111% (inactive) | 58.9% (inactive) | 52.7% (inactive) |
| Cn1cc(-c2nnc(N)nc2-c2c[nH]c3ccc(Br)cc23)c2cc(Br)ccc21 | 78.4% (inactive) | 109% (inactive) | 104% (inactive) | 120% (inactive) | 98.6% (inactive) | 111% (inactive) | 107% (inactive) | 108% (inactive) | 91.4% (inactive) | 110% (inactive) |
| Cc1ccc(S(=O)(=O)NCCCNc2nc(Nc3ccc(N4CCN(C)CC4)cc3)nc3ccsc23)cc1 | 4.16% (active) | 6.57% (active) | 40% (inactive) | 73.9% (inactive) | 23.7% (inactive) | 117% (inactive) | 57.1% (inactive) | 14.6% (inactive) | 44% (inactive) | 70.4% (inactive) |
| COc1ccc(C(C)=C(c2ccc(OCCN(C)C)cc2)c2ccc(OCCN(C)C)cc2)cc1 | -46.5% (active) | -48.5% (active) | -2.55% (active) | -5.23% (active) | -35.4% (active) | -5.19% (active) | -24.6% (active) | -46.2% (active) | -46.7% (active) | 0.85% (active) |
| N#Cc1c(-c2cccs2)cc(-c2cnccn2)nc1SCC(=O)N/N=C/c1ccc(Cl)cc1 | 87.1% (inactive) | 97.6% (inactive) | 104% (inactive) | 112% (inactive) | 105% (inactive) | 114% (inactive) | 109% (inactive) | 117% (inactive) | 103% (inactive) | 102% (inactive) |
| CCOP(=O)(OCC)OC[C@]12CCC(C)(C)CC1C1=CC[C@@H]3[C@@]4(C)CCCNC(C)(C)[C@@H]4CC[C@@]3(C)[C@]1(C)CC2 (stereo not given in full) | -24.1% (active) | -1.77% (active) | 90.2% (inactive) | 102% (inactive) | 80.9% (inactive) | 112% (inactive) | 44.5% (inactive) | 97.1% (inactive) | 88.7% (inactive) | 73.7% (inactive) |
| C[C@H]1OCC2(CCN(c3cnc(C(=O)Nc4cc(F)cc5cccnc45)cn3)CC2)[C@H]1N | -0.453% (active) | 42.1% (inactive) | 77.6% (inactive) | 74.3% (inactive) | 10.5% (inactive) | 98.8% (inactive) | 20.1% (inactive) | 19.5% (inactive) | 60.8% (inactive) | 72.2% (inactive) |
| Cc1ccc2c(n1)C(=O)C(Cl)=C(Nc1ccc(C(C)C)cc1)C2=O | 3.93% (active) | -21.7% (active) | 8.76% (active) | 103% (inactive) | -74% (active) | 106% (inactive) | -53% (active) | -55.7% (active) | 55.6% (inactive) | 49.9% (inactive) |
| COc1ccc(OC)c(CCn2cncc2-c2c[nH]c3ccc(Cl)cc23)c1 | 16.3% (inactive) | 33.9% (inactive) | 40.5% (inactive) | 83.9% (inactive) | 16.2% (inactive) | 43.1% (inactive) | 58.8% (inactive) | 40% (inactive) | 57.1% (inactive) | 29.8% (inactive) |
| Oc1[nH]c2ccc(Cl)cc2c1N=Nc1nc(N=Nc2c(O)[nH]c3ccc(Cl)cc23)nc(N2CCOCC2)n1 | 29.2% (inactive) | 36.4% (inactive) | 50.1% (inactive) | 95.1% (inactive) | 78.7% (inactive) | 55.5% (inactive) | 55% (inactive) | 52.7% (inactive) | -7.82% (active) | 98.1% (inactive) |
